High-throughput results deposited in PubChem by National Center for Advancing Translational Sciences (NCATS).
MCF10A rerep: inducers of DNA re-replication in MCF 10A breast cells | MCF 10A DNA re-replication, Hoechst nuclear intensity, 48 h | Potency, µM (titrated, usually from 46.1 µM), for the others: top-dose activity, positive = re-replication, actives largely listed as activators | 2.9% of 350,000 active; further: potency means the concentration at half of the fitted maximal effect; % of control where 0% means no effect; nearly all actives have a fitted effect of over 50% in size
SW480 rerep: induces DNA re-replication in SW480 colon adenocarcinoma cells; SW480 DNA re-replication, Hoechst DNA content imaging, 48 h; Potency, µM (doses to about 46.1 µM), without a hit: at the highest dose re-replication activation, actives largely listed as activators; 1.8% of 340,000 active; AID 624297; further: potency means the concentration at half of the fitted maximal effect; % of control where 0% means no effect; nearly all actives have a fitted effect of over 55% in size
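First, 250 cells per well were seeded. Next, compound or vehicle (23 nL) was pinned in, plates sat 48 hr at 37 C. Finally Hoechst was added for 40 min before fluorescence scanning.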
KB-3-1 tox: kills parental KB-3-1 adenocarcinoma cells; KB-3-1 viability, CellTiter-Glo ATP luminescence, 72 h; Potency, µM (series often up to 46.1 µM), most hits filed as cytotoxic; 1.4% of 400,000 active; AID 1347075; further: potency means the concentration at half of the fitted maximal effect; on the % scale 0 is the no-effect control and ±100 the full control effect; nearly all actives have a fitted effect of over 60% in size
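72 h, 37 °C compound treatment of KB-3-1 parental cells; CellTiter-Glo added, 10 min, luminescence read. Data corrected against DMSO-only plates and normalized before curve fitting.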
D3 antag: D3 dopamine receptor (human) antagonism | D3R cells, DiscoveRx beta-arrestin luminescence, antagonist mode; active compounds read low | max response, negative = inhibition, % | 2.5% of 360,000 active; in the data active means max response below about -50%; inconclusive means no clear call, values can overlap the other calls; further: on the % scale 0 is the no-effect control and ±100 the full control effect
Target sequence (P35462 whole entry, looked up): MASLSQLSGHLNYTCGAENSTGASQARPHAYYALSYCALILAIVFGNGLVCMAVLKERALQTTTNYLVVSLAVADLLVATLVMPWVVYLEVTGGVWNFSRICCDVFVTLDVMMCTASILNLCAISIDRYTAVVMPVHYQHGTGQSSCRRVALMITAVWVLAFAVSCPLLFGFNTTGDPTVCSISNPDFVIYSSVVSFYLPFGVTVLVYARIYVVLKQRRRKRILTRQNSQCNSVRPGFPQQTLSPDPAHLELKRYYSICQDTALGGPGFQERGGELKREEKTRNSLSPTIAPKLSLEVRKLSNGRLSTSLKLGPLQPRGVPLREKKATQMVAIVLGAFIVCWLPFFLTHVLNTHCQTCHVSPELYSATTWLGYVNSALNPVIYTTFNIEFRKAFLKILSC
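Cells expressing the human receptor were seeded at 1500 cells/well, incubated overnight at 37 degrees C in 5% CO2, then exposed to library compounds with dopamine controls for 90 minutes at 37 degrees C before luminescent detection.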
D3 ag: agonists of human D3 dopamine receptor. P35462. D3R DiscoveRx beta-arrestin cells, luminescence, 90 min. max activation, %. 0.58% of 410,000 active. AID 652048; in the data active means max activation above about 30%; further: 0% is about no effect
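Agonist mode: compounds and dopamine controls were applied to plated cells for 90 min at 37 degrees C after an overnight attachment at 1500 cells/well. Luminescent read-out followed 30 - 60 minutes at room temperature with DiscoveRx detection reagent.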
KB-V1 cytotox: kills drug-selected multidrug resistant KB-V1 cells; Potency, µM (top dose mostly 46.1 µM), usual class: cytotoxic; KB-V1 MDR cells viability, CellTiter-Glo, 72 h; 3.4% of 400,000 active; further: potency means the concentration at half of the fitted maximal effect; on the % scale 0 is the no-effect control and ±100 the full control effect; nearly all actives have a fitted effect of over 60% in size
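KB-V1 MDR subline cells in DMEM (phenol-red free, 10% FBS) exposed to compounds in qHTS concentration series for 72 h at 37 degrees C. Viability read by CellTiter-Glo luminescence; concentration-effect curves fitted after normalization and correction.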
Starred values were filed as active, the others as inactive; i = inactive; ? = inconclusive; · = not tested or not shown; ! = not confirmed by another sample; [ ] = dose if it differs, or a comment. An excerpt weighted towards active compounds, which were near 8.9% of everything screened. Unless noted, the call rests on the fitted dose curve; in most records, active means well fitted curve in the direction sought with a large enough effect; inconclusive means small, poorly fitted or top-dose-only effect, or another doubt; inactive means no such curve, though single readings can be large; an effect the other way counts as inactive or inconclusive.

SMILES | MCF10A rerep | SW480 rerep | KB-3-1 tox | D3 antag | D3 ag | KB-V1 cytotox
COC(=O)c1ccc(C)c(NS(=O)(=O)c2ccc(OC)cc2)c1 | ? | 0.259µM* | 0.731µM* | -6.6 | 1.6 | 1.03µM*
COc1cc(OC)c2c(c1C(CCN1CCOCC1)c1ccc(N(C)C)cc1)OC(=O)CC2c1ccc(N(C)C)cc1 (configuration not stated) | ? | 10.2%[9.22 µM] | i | -21.2 | -33.5 | i
COCCNC(=O)C1CCCN(C(=O)c2ccc3ccccc3n2)CC1 (configuration not stated) | · | · | i | 0.0 | 53.8* | i
CCOC(=O)c1ccc2nc(C)cc(Nc3ccc(OC(C)C)cc3)c2c1 | · | · | i | · | -13.4 | ?
CCCCc1cc(=O)oc2c(CN3CCN(C)CC3)c(O)ccc12 | -1.2% | 8.2% | i | -17.3 | -6.8 | i
CNC(=O)/C(C#N)=C/c1c(N2CCN(C)CC2)nc2c(C)cccn2c1=O | -4.3% | ? | i | 0.7 | -5.7 | i
COc1cc2c(C#CCCO)c(-c3ccsc3)oc(=O)c2cc1OC | 24.7% | -7.3% | i | 26.1 | 13.2 | i
Cc1cc(S(=O)(=O)C(CNC(=O)COc2ccc(Cl)cc2)c2cccs2)ccc1F (configuration not stated) | · | · | · | · | 9.2 | ·
O=C(CNC(=O)c1ccc(Br)o1)NCc1ccc(F)cc1 | ? | 27.9% | i | -6.6 | -26.3 | i
OCCN1CCN(c2nc(NCc3ccco3)c3ccccc3n2)CC1 | ? | ? | i | -81.7* | -20.2 | i
Cc1nc(N2CCN(Cc3ccc4c(c3)OCO4)CC2)[nH]c(=O)c1C | 6.4% | 24.9% | i | -12.6 | -12.2 | i
Cc1cccc(C(=O)N2CCc3cc(CNC(=O)c4ccnn4C)ccc32)c1 | · | · | i | · | -11.0 | i
Cc1ccc(-n2c(=O)c3c(c4cc(C)ccc4n3C)n(CC(=O)N3CCCC3)c2=O)cc1 | · | · | ? | · | -14.1 | i
COc1cc(C2CC(=O)Oc3c(C(CCN4CCCC(C)C4)c4ccc(N(C)C)cc4)c(OC)cc(OC)c32)cc(OC)c1OC (configuration not stated) | -6.8% | -11.5%[9.22 µM] | i | -71.5* | -74.7 | i
COc1ccc(OC)c(C2=NS(=O)(=O)N(C)C(C(=O)Nc3ccc(F)cc3F)=C2)c1 | 9.1% | 2.5% | i | 11.1 | 0.2 | 13µM*!
CCC(CC)=NNc1cccc([N+](=O)[O-])c1 | -2.0% | · | i | 18.8 | 3.3 | i
O=C(COC(=O)c1ccc(Cl)nc1)NNC(=O)c1ccc(Br)cc1 | 4.0% | -8.7% | i | -18.6 | -21.0 | i
COc1cc(-c2nnc(SCc3ccccc3Cl)o2)cc(OC)c1OC | 20.6µM* | -4.0% | i | 22.6 | 11.7 | 2.31µM*
O=C(N/N=C\c1ccc(O)c([N+](=O)[O-])c1)c1ccccc1-n1cccc1 | 1.1% | 2.8% | i | ? | -3.5 | 16.4µM*
C[S+](C)CC[C@H](N)C(=O)O | 3.1% | -1.0% | · | · | · | ·
Oc1ccc(Cl)cc1-c1cc(-c2ccccc2Cl)[nH]n1 | -180.1%[0.0737 µM] | ? | ? | -15.8 | -5.1 | ?
O=C(c1ccc(F)cc1)C(CCCCCC(CN1CCOCC1)C(=O)c1ccc(F)cc1)CN1CCOCC1 (configuration not stated) | ? | ? | ? | -58.2* | -13.4 | i
O=C1[C@H](Cc2ccccc2)NC/C=C\C[C@@H](c2ccco2)N1Cc1ccccc1 | · | · | i | · | · | i
CC1CCN(S(=O)(=O)c2ccc(C(=O)Nc3nnc(C4CC4)o3)cc2)CC1 | ? | 13µM* | ? | 2.9 | 4.3 | i
Cc1occc1-c1nnc(SCC(=O)Nc2nc3ccccc3s2)o1 | ? | -2.8% | i | -103.4* | 23.6 | ?
SMILES | MCF10A rerep | SW480 rerep | KB-3-1 tox | D3 antag | D3 ag | KB-V1 cytotox
COc1ccc(N(Cc2ccccc2)S(=O)(=O)c2cc(C(=O)O)ccc2Cl)cc1 | 18.4µM* | -3.3% | i | 8.0 | 27.9 | i
O=C(Nc1ccc2c(c1)OCO2)c1cc(-c2ccccc2Cl)on1 | 1.8% | 1.8% | ? | -16.9 | -3.7 | i
Cc1ccccc1OCc1nnc(SCc2cc(=O)c3cc(F)ccc3[nH]2)n1C | · | · | 20.6µM* | · | 1.5 | i
O=C(CC1C(=O)NCCN1Cc1cccc(Oc2ccccc2)c1)NCc1cccnc1 (configuration not stated) | 11.8% | 5.2% | i | 4.8 | 7.3 | i
COc1ccc(-c2nc3c(C#N)c[nH]n3c2NC2CCCC2)cc1 | · | · | i | · | 49.5* | i
Cc1cc(F)ccc1-c1cc(C(=O)NCc2cccs2)[nH]n1 | · | · | i | -77.0* | -21.7 | i
CCc1ccccc1NC(=O)Cn1nnc2sc3c(c2c1=O)CCC(C(C)(C)C)C3 (configuration not stated) | · | · | i | · | 7.2 | i
Cc1nn(-c2ccc(F)cc2)c(-n2cccc2)c1C(=O)NCCCN1CCN(c2cccc(Cl)c2)CC1 | · | · | ? | · | -10.2 | 10.3µM*
COc1cccc(NCc2cccn2-c2nnc(N3CCC(C)CC3)s2)c1 | · | · | i | · | -1.7 | ?
C=CCn1c(CSCc2ccccc2)nnc1SCC(=O)N1CCN(c2ccccc2)CC1 | -43.2% | -79.4% | i | 15.9 | -1.6 | 10.3µM*
CCOc1ccc(-n2c(C)nc3cc(C(=O)NCc4ccc5c(c4)OCO5)ccc32)cc1 | 17.7% | 2.0% | ? | -2.9 | -4.8 | 13µM*
c1ccc2c(c1)CCc1ccccc1C2=C1CCNCC1 | -6.2% | 21.0% | ? | -85.1* | -13.6 | ?
CC(=O)c1cccc(CN2CCN(Cc3ccccc3)C(CCO)C2)c1 (configuration not stated) | 1.4% | -29.1% | i | -27.8 | -15.5 | i
COc1ccccc1-c1cc(C(F)(F)F)nc(S(=O)(=O)CCCC(=O)N2CCCCC2C)n1 (configuration not stated) | 3.98µM* | ? | ? | -88.0* | -6.5 | i
COc1cccc(CC2(CO)CCCN(Cc3ccc(OC)c(C)c3OC)C2)c1 (configuration not stated) | ? | 3.4% | ? | ? | -3.1 | i
CCN(CC)C(=O)c1[nH]cnc1C(=O)Nc1ccccc1F | · | · | i | -10.5 | -3.5 | i
COC(=O)CN(n1cnnc1)S(=O)(=O)c1ccc(C)cc1 | 0.7% | -3.1% | i | -54.4* | 0.0 | i
CCCNC(=O)N1CCN(S(=O)(=O)c2ccc3c(ccn3C)c2)CC1 | · | · | i | · | 0.3 | i
CCCC(=O)NC1CCc2cc(OC)c(OC)c(OC)c2-c2ccc(OC)c(=O)cc21 (configuration not stated) | ? | 0.0046µM* | 0.13µM* | -17.9 | -7.4 | 2.91µM*
COc1ccc(C2C(C#N)=C(N)Oc3c2sc2nc(C)cc(C)c32)cc1 (configuration not stated) | 16.4µM* | ? | ? | -23.5 | -0.2 | 20.6µM*
